For four compounds, AC50 and outcome results are on record in PubChem BioAssay (EPA / NIEHS).

Experiment [1] can be described thus: ATG_GRE_CIS: Attagene CIS-FACTORIAL HepG2 Assay for human Glucocorticoid Response Elements (GRE) (AID 2282947). The conditions noted are these: HepG2 GRE cis-reporter, Attagene multiplex mRNA; actives raise or lower the signal. An outline of the steps: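 HepG2 cells transiently transfected with multiple cis-promoter reporter units measure endogenous TF activity; 24 h compound exposure. Reporter mRNA quantified by RT-PCR, FAM labelling, HpaI digestion and capillary electrophoresis; bidirectional fit vs DMSO baseline.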

A short description of experiment [2]: ATG_ISRE_CIS: Attagene CIS-FACTORIAL HepG2 Assay for human Interferon Regulatory Factor 1 (IRF1) binding to an Interferon-Stimulated Response Element (ISRE) (AID 2282948). The following applies: HepG2 ISRE cis-reporter (Attagene), mRNA transcription readout; actives raise or lower the signal. The essentials:
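Quantitation relies on labelled RT-PCR fragments separated by capillary electrophoresis. Human HepG2 cells bearing cis-promoter reporter constructs were treated 24 h; DMSO served as baseline for bidirectional fitting.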

A short description of experiment [3]: ATG_M_32_CIS: Attagene CIS-FACTORIAL HepG2 Assay for M32 Transcription Factor (Internal Marker) (AID 2282949).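 Further: background control marker of the multiplexed CIS panel rather than a real target.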 The conditions noted are these: HepG2 Attagene cis-factorial M32 reporter, mRNA; actives raise or lower the signal. The essentials: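 Following 24 h chemical exposure of HepG2 cells transiently expressing cis-promoter reporter constructs, reporter transcript levels were determined by RT-PCR with fluorescent labelling and capillary electrophoresis, then fitted bidirectionally against DMSO.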

A short description of experiment [4]: ATG_M_06_CIS: Attagene CIS-FACTORIAL HepG2 Assay for M06 Transcription Factor (Internal Marker) (AID 2282950). The conditions noted are these: HepG2 Attagene CIS-FACTORIAL M06 internal marker reporter; actives raise or lower the signal. The essentials:
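Terse: HepG2, transient MRTU transfection (FuGene 6), 24 h dosing; total RNA, oligo(dT) RT, PCR, FAM label, HpaI cut, capillary electrophoresis; bidirectional fit vs DMSO baseline; background-control endpoint.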

Experiment [5] concerns the target Hypoxia-inducible factor 1-alpha (Homo sapiens) (UniProt Q16665). In words: ATG_HIF1a_CIS: Attagene CIS-FACTORIAL HepG2 Assay for human Hypoxia Inducible Factor 1 (HIF1A) (AID 2282951). The following applies: HepG2 Attagene cis-factorial HIF1a reporter transcription; actives raise or lower the signal. The essentials: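 HepG2, transient cis-reporter library, 24 h dosing. RNA → RT (oligo dT) → PCR → 6-FAM primer extension → HpaI → CE. Bidirectional curve fit vs DMSO.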

In experiment [6] the target is Hepatocyte nuclear factor 6 (Homo sapiens) (UniProt Q9UBC0). In words: ATG_HNF6_CIS: Attagene CIS-FACTORIAL HepG2 Assay for human Hepatocyte Nuclear Factor 6 (HNF6) (AID 2282952). The following applies: HepG2 Attagene cis-factorial HNF6 reporter transcription; actives raise or lower the signal. An outline of the steps: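 Multiplexed mRNA reporter assay in transfected HepG2; 24 h dosing; RT-PCR plus capillary electrophoresis fluorescence; DMSO-referenced bidirectional curve fitting.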
Chain of Hepatocyte nuclear factor 6 (Homo sapiens) (Q9UBC0 whole entry, looked up): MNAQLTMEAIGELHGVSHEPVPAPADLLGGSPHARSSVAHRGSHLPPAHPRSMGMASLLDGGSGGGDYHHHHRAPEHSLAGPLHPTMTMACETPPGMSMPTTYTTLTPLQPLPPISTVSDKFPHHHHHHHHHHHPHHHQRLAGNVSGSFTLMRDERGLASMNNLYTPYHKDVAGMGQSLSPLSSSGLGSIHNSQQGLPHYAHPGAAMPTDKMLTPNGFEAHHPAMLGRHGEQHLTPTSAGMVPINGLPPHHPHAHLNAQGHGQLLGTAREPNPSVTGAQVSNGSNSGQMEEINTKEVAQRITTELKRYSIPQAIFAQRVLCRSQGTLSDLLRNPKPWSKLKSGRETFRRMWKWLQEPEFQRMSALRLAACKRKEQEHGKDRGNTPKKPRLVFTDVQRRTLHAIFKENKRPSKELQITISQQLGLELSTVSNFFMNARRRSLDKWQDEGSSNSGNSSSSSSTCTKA

The target in experiment [7] is Heat shock factor protein 1 (Homo sapiens) (UniProt Q00613). In words: ATG_HSE_CIS: Attagene CIS-FACTORIAL HepG2 Assay for human Heat Shock Transcription Factor 1 (HSE) (AID 2282953). The conditions noted are these: HepG2 HSE cis-reporter, Attagene RNA transcription; actives raise or lower the signal. The essentials: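 Read-out: fluorescence of reporter-specific RT-PCR fragments separated by capillary electrophoresis. HepG2 carrying transfected cis-element reporter units; 24 h dosing; activity fitted in both directions relative to DMSO baseline.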
Chain of Heat shock factor protein 1 (Homo sapiens) (Q00613 whole entry, looked up, the tested form may be a part): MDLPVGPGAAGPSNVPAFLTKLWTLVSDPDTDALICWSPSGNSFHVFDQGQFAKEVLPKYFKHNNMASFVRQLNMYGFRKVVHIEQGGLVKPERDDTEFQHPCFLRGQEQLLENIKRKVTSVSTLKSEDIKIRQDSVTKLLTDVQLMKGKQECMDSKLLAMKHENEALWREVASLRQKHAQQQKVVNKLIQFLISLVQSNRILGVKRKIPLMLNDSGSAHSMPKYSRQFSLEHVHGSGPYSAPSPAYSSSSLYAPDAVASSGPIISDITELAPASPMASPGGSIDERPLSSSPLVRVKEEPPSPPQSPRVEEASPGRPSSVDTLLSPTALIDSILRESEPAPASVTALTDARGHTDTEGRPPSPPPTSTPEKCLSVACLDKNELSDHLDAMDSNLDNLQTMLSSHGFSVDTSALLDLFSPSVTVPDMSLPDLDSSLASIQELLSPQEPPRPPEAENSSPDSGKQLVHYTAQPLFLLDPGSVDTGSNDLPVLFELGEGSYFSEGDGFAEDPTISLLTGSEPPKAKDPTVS

Experiment [8] is described as follows: ATG_MRE_CIS: Attagene CIS-FACTORIAL HepG2 Assay for human Metal Responsive Element (MRE) (AID 2282954). The following applies: HepG2 MRE cis-reporter transcription, Attagene multiplex; actives raise or lower the signal. The essentials: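 HepG2 cells transiently transfected with multiple cis-element reporter units measure endogenous MTF1-driven transcription. After 24 h compound exposure, reporter mRNA is quantified by RT-PCR with 6-FAM labelling, HpaI digestion and capillary electrophoresis; bidirectional fits versus DMSO.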

Experiment [9] deals with Paired box protein Pax-6 (Homo sapiens) (UniProt P26367). In words: ATG_Pax6_CIS: Attagene CIS-FACTORIAL HepG2 Assay for human Paired Box 6 (PAX6) (AID 2282956). The following applies: HepG2 CIS-FACTORIAL PAX6 reporter transcription, RNA readout; actives raise or lower the signal. The essentials:
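After twenty-four hours of chemical exposure, transfected HepG2 cells are harvested for RNA. Cis-promoter reporter transcripts are amplified, fluorescently labelled and sized by capillary electrophoresis, with gain and loss of signal scored against DMSO.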

Experiment [10] is described as follows: ATG_PXRE_CIS: Attagene CIS-FACTORIAL HepG2 Assay for human Pregnane X Receptor Element (PXRE) (AID 2282957). The following applies: HepG2 Attagene CIS-FACTORIAL PXRE reporter, mRNA; actives raise or lower the signal. The essentials:
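Cells: HepG2, transiently transfected reporter units under cis promoter control. Exposure: 24 h. Detection: reporter mRNA via RT-PCR/CE fluorescence; bidirectional fitting, DMSO-referenced.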

The nature of experiment [11]: ATG_PPRE_CIS: Attagene CIS-FACTORIAL HepG2 Assay for human Peroxisome Proliferator-activated Response Element (PPRE) (AID 2282958). The following applies: HepG2 PPRE cis-element reporter, Attagene transcription factor profiling; actives raise or lower the signal. An outline of the steps: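 Transcript-level reporter induction in transfected HepG2 cells after 24 h chemical exposure, quantified by fluorescence from RT-PCR products separated by capillary electrophoresis.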

Experiment [12] is described as follows: ATG_Sox_CIS: Attagene CIS-FACTORIAL HepG2 Assay for human SRY-box transcription factor (SOX) (AID 2282960). The following applies: HepG2 Attagene cis-factorial SOX reporter, mRNA; actives raise or lower the signal. The essentials:
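Cells were transfected with reporter constructs under cis-regulatory promoters, then exposed to chemicals for 24 h. Reporter transcripts were quantified by fluorescence after RT-PCR and capillary electrophoresis; activity was fitted in both directions against DMSO.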

Experiment [13] has as its target Transcription factor Sp1 (Homo sapiens) (UniProt P08047). In words: ATG_Sp1_CIS: Attagene CIS-FACTORIAL HepG2 Assay for human Specificity Protein 1 (Sp1) (AID 2282961). The conditions noted are these: HepG2 Sp1 cis-reporter transcription, actives raise or lower the signal. The essentials: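 Measures mRNA induction of an Sp1-linked reporter in HepG2 cells 24 h post-dosing. Multiplexed reporters read by RT-PCR and capillary electrophoresis; DMSO serves as negative control and baseline.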

Experiment [14] in a line: ATG_SREBP_CIS: Attagene CIS-FACTORIAL HepG2 Assay for human Sterol Regulatory Element Binding (SREBP) (AID 2282962). The following applies: HepG2 Attagene cis-factorial SREBP reporter, mRNA; actives raise or lower the signal. An outline of the steps: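 Twenty-four hours after chemical dosing of transfected HepG2 cultures, reporter RNA was converted to cDNA, amplified, end-labelled with 6-FAM and resolved by capillary electrophoresis. Responses were fitted relative to DMSO.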

Experiment [15] concerns the target Signal transducer and activator of transcription 3 (Homo sapiens) (UniProt P40763). In words: ATG_STAT3_CIS: Attagene CIS-FACTORIAL HepG2 Assay for human Signal Transducer and Activator of Transcription 3 (STAT3) (AID 2282963). The following applies: HepG2, Attagene cis-factorial STAT3 reporter transcription; actives raise or lower the signal. The essentials:
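HepG2 cells transiently transfected with cis-element-driven multiple reporter transcription units; after 24 h chemical exposure, reporter mRNA measured by RT-PCR, 6-FAM primer-extension labelling, HpaI digestion and capillary electrophoresis. Bidirectional fitting versus DMSO baseline.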

A short description of experiment [16]: ATG_TA_CIS: Attagene CIS-FACTORIAL HepG2 Assay for human TA Basal Promoter (AID 2282964). The conditions noted are these: HepG2 Attagene CIS-factorial TA basal promoter reporter; actives raise or lower the signal. The essentials: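 Transfected HepG2, 24 h compound exposure; RNA → RT-PCR → FAM primer extension → HpaI cut → CE fluorescence. Gain/loss-of-signal fitted against DMSO negative control. Background-control readout.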

Experiment [17] is described as follows: ATG_TCF_b_cat_CIS: Attagene CIS-FACTORIAL HepG2 Assay for human T-Cell-Factor with beta-catenin (TCF/b-cat) (AID 2282965). The following applies: HepG2 TCF/beta-catenin cis-reporter transcription, actives raise or lower the signal. An outline of the steps:
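HepG2 cells transiently transfected with multiple cis-promoter-regulated reporter transcription units, so endogenous transcription factor activity is measured. Reporter mRNA read 24 hours after dosing by RT-PCR, fluorescent labelling and capillary electrophoresis; bidirectional fitting against DMSO.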

Experiment [18] has as its target Bile acid receptor (Homo sapiens) (UniProt Q96RI1). In words: ATG_IR1_CIS: Attagene CIS-FACTORIAL HepG2 Assay for human Nuclear Receptor Subfamily 1 Group H Member 4 (NR1H4), IR1 submotif (AID 2282946). The following applies: IR1 reporter transcription, actives raise or lower the signal. An outline of the steps: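 Transient MRTU transfection, HepG2; 24 h dosing; RNA → RT-PCR → 6-FAM primer extension → HpaI digest → capillary electrophoresis fluorescence. Gain/loss of signal fitted relative to DMSO.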

Experiment [19] in a line: ATG_PBREM_CIS: Attagene CIS-FACTORIAL HepG2 Assay for human Phenobarbital-responsive Enhancer Module (PBREM) (AID 2282955). The following applies: HepG2 PBREM cis-reporter, Attagene multiplexed transcription; actives raise or lower the signal. An outline of the steps: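 HepG2, transient MRTU transfection, 24 h dosing; RNA → oligo(dT) RT → PCR → 6-FAM extension → HpaI → CE. Bidirectional fit vs DMSO.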

The nature of experiment [20]: ATG_RORE_CIS: Attagene CIS-FACTORIAL HepG2 Assay for human RAR-related Orphan Receptor Element (RORE) (AID 2282959). The conditions noted are these: HepG2 Attagene cis-factorial RORE reporter, mRNA; actives raise or lower the signal. The essentials: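 Multiplexed reporter assay measuring mRNA induction from a cis promoter element in transiently transfected HepG2 cells after 24 h treatment. Detection via RT-PCR and capillary electrophoresis fluorescence; DMSO serves as baseline.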

The source made the active and inactive calls. How the source made its calls: active means hit-call score of the fitted dose curve at least 0.9, where 1 is the maximum; inactive means score below 0.9.

Chain of Transcription factor Sp1 (Homo sapiens) (P08047 whole entry, looked up): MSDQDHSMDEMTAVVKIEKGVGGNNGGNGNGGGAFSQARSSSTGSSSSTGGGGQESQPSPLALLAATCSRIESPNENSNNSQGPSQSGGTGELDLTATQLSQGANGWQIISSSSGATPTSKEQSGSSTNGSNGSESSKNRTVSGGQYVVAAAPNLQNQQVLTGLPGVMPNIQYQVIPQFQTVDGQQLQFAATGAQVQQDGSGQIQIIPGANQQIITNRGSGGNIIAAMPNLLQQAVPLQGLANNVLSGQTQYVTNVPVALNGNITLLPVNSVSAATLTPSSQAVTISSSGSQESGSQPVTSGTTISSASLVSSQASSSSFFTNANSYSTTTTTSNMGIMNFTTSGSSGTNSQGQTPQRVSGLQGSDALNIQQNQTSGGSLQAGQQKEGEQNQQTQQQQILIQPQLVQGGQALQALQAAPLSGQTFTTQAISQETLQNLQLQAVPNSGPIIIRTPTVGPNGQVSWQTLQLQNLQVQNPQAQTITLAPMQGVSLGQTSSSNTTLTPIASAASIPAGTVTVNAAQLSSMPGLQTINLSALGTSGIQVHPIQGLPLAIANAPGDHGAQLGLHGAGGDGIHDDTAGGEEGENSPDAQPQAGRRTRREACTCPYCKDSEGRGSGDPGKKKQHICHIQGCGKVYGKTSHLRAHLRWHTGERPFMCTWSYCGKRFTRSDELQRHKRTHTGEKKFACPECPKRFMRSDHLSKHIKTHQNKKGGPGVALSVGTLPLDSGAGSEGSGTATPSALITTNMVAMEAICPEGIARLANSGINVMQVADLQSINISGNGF
Chain of Hypoxia-inducible factor 1-alpha (Homo sapiens) (Q16665 whole entry, looked up): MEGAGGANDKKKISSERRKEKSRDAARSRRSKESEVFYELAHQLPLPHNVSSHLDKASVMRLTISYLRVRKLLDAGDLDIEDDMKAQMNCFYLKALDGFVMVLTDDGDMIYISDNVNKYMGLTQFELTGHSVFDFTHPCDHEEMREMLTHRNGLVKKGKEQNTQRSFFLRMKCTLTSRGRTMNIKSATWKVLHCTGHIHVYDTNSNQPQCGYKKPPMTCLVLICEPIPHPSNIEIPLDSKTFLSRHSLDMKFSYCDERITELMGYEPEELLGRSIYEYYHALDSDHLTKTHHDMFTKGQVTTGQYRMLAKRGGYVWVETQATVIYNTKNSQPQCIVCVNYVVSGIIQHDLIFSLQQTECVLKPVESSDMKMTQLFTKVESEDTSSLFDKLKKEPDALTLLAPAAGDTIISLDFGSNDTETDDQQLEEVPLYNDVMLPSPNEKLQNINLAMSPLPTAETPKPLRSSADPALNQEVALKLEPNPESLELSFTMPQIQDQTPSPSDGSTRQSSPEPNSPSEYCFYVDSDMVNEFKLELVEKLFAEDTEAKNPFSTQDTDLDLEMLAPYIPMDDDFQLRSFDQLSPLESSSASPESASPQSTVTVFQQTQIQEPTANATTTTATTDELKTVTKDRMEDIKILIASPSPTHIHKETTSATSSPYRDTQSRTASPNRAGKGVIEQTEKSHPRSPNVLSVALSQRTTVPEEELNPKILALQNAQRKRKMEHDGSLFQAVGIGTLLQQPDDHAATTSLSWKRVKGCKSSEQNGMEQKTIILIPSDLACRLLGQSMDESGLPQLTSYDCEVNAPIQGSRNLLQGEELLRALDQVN
Chain of Signal transducer and activator of transcription 3 (Homo sapiens) (P40763 whole entry, looked up): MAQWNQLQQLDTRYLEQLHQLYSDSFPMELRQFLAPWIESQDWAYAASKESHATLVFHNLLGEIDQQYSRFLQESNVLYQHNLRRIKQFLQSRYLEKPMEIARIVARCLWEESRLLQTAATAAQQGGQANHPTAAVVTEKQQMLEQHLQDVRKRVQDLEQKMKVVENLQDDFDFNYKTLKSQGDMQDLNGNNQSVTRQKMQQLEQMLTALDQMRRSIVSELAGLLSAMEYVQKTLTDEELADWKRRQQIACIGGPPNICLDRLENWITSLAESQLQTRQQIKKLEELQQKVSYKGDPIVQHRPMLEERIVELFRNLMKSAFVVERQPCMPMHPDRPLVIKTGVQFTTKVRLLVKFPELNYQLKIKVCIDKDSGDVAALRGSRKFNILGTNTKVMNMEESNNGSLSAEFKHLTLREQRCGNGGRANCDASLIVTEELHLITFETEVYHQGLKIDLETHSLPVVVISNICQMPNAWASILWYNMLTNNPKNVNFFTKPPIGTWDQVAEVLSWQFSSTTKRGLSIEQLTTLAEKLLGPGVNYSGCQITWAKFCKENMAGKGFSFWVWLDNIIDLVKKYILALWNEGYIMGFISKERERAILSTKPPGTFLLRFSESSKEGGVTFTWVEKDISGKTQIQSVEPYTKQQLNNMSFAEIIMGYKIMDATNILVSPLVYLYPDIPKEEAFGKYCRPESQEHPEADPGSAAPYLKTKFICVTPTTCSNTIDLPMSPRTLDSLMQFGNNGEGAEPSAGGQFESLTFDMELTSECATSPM
Chain of Paired box protein Pax-6 (Homo sapiens) (P26367 whole entry, looked up): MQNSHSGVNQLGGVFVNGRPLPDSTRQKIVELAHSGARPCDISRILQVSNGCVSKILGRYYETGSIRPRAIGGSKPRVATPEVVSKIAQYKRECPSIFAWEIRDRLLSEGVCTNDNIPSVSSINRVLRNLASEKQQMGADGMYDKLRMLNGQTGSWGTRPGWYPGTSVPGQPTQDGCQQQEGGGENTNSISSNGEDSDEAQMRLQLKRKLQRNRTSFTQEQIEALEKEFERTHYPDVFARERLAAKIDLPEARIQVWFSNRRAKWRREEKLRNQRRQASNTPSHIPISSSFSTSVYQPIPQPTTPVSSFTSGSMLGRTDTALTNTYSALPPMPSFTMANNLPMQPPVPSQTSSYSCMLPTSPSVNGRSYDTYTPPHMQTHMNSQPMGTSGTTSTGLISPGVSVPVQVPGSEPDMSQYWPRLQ
Chain of Bile acid receptor (Homo sapiens) (Q96RI1 whole entry, looked up): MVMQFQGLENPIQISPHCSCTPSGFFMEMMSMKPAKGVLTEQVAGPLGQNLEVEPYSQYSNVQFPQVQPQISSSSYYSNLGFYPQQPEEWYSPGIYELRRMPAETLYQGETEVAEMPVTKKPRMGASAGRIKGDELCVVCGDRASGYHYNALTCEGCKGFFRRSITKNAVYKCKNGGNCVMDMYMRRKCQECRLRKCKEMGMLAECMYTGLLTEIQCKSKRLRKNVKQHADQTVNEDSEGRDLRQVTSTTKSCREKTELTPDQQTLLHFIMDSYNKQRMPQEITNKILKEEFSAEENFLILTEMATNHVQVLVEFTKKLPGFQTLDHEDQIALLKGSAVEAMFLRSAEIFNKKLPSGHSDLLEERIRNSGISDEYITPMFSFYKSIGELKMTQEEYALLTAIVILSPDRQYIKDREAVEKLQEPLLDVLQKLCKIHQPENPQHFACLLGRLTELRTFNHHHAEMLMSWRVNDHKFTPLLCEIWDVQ

In the case of `O=P(OC(CCl)CCl)(OC(CCl)CCl)OC(CCl)CCl`, the AC50 was 153 µM (active) in experiment [1]; 23.2 µM (active) in experiment [2]; 36.3 µM (active) in experiment [5]; 153 µM (active) in [6]; 151 µM (active) in [7]; 107 µM (active) in experiment [8]. The AC50 was 46.9 µM (active) in experiment [9]; 0.371 µM (active) in experiment [10]; 24.4 µM (active) in [14]; 188 µM (active) in [15]; 100 µM (active) in experiment [17]. Also, the compound was classed as inactive in experiment [3], in [4], in [11], in experiment [12], in experiment [13] and in experiment [16].
As for `CCCCCCCCCCCCc1ccccc1`, the compound was classed as inactive in experiment [18], in experiment [2], in experiment [3], in [4], in [5] and in experiment [6]. Also, the call in experiment [8], in [19], in [9], in [10], in experiment [11] and in [20] was inactive. In addition, the call in experiment [12], in experiment [13], in experiment [14], in [15], in experiment [16] and in experiment [17] was inactive.
`O=c1[nH]c2ccc(S(=O)CCN3CCC(Cc4ccc(F)cc4)CC3)cc2o1` (stereo not given): the compound was classed as inactive in experiment [1], in [2], in experiment [3], in [4], in experiment [5] and in experiment [6]. Moreover, the outcome in experiment [19], in experiment [11], in experiment [20], in experiment [13], in [15] and in [16] was inactive. Further, in [17], the call was inactive. The AC50 in experiment [8] is 155 µM (active); in experiment [9] it was 73 µM (active); in experiment [10] it was 26.3 µM (active); in experiment [12], 66.5 µM (active); in [14] it was 31.2 µM (active).
In the case of `CCC(C)(C)C(=O)O[C@H]1C[C@@H](C)C=C2C=C[C@H](C)[C@H](CC[C@@H]3C[C@@H](O)CC(=O)O3)[C@H]21`, the outcome in [1], in [2], in [3], in experiment [4], in experiment [5] and in experiment [6] was inactive. Also, the call in experiment [7], in [8], in [19], in experiment [9], in [11] and in experiment [20] was inactive. The compound was classed as inactive in [13], in [15], in experiment [16] and in experiment [17]. The AC50 in experiment [14] was 0.0317 µM (active).

By AC50 is commonly meant the concentration giving half of the maximal activity seen.
